Assay outcomes deposited in PubChem BioAssay by National Center for Advancing Translational Sciences (NCATS).
An excerpt weighted towards active compounds, which were near 19% of everything screened.
DT40 TDP1 CPT: DT40-hTDP1 cell growth loss with CPT | chicken DT40 Tdp1-/-;hTDP1 cells + 20 nM CPT, ATP luminescence, 48 h | 12% of 420,000 active | AID 686979 | Potency, µM (titrated, usually from 46.2 µM), for the others: at the top dose activity change, negative = growth inhibition, actives largely listed as inhibitors; also: potency is read from the fitted curve at half-maximal effect; % is scaled to controls: 0 for no effect and ±100 for the full control effect; nearly all actives have a fitted effect of over 55% in size
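Cell growth measured by CellTiter-Glo luminescence after a minimum 48 h, 37 C compound exposure with 20 nM CPT in Tdp1-knockout DT40 cells stably expressing hTDP1, seeded 400/well; qHTS titration format.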
DT40 TDP1 no CPT: qHTS for Inhibitors of human tyrosyl-DNA phosphodiesterase 1 (TDP1): qHTS in cells in absence of CPT; Potency, µM (top dose mostly 46.2 µM), inactives show at the highest dose activity change, negative = growth inhibition, usual class: inhibitors; 15% of 420,000 active; DT40 Tdp1-/- hTDP1 cells, no CPT, ATP luminescence, 48 h; AID 686978, 2013; also: potency is read from the fitted curve at half-maximal effect; % is scaled to controls: 0 for no effect and ±100 for the full control effect; nearly all actives have a fitted effect of over 55% in size
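A cellular qHTS used chicken DT40 cells lacking endogenous Tdp1 but carrying stably transfected human TDP1. Compounds were applied without camptothecin, and cell growth kinetics were judged by ATP-dependent luminescence after ≥48 hr.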
IL1B secr inh: blocks inflammasome-driven IL-1 beta release; THP-1 LPS/ATP IL-1B secretion, AlphaLISA, 16 h; active compounds read low; activity change, % at 57.5 µM; 4.7% of 360,000 active; in the data active = activity change below about -50%; inconclusive = mostly about -30% to -49%; also: % is scaled to controls: 0 for no effect and ±100 for the full control effect
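THP-1 cells pretreated 1 hr with compounds (up to 57.5 uM final), then stimulated with LPS (250 ng/mL final) plus ATP (1.25 mM final); secreted IL-1B measured by AlphaLISA after 16 hr, decreased signal indicating inhibition.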
MCF10A rereplic: DNA re-replication induction in MCF 10a cells; MCF 10A DNA re-replication, Hoechst nuclear intensity, 48 h; Potency, µM (series often up to 46.1 µM), for inactives: at the top dose activity, positive = re-replication, hits mostly activators; 2.9% of 350,000 active; AID 624296; also: potency is read from the fitted curve at half-maximal effect; % of control where 0% means no effect; nearly all actives have a fitted effect of over 50% in size
SW480 rereplic: DNA re-replication induction in SW480 cells; 1.8% of 340,000 active; SW480 DNA re-replication, Hoechst DNA content imaging, 48 h; Potency, µM (top dose mostly 46.1 µM), for the others: top-dose re-replication activation, usual class: activators; also: potency is read from the fitted curve at half-maximal effect; % of control where 0% means no effect; nearly all actives have a fitted effect of over 55% in size
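Compounds, transferred as 23 nL by pin tool, were incubated with cells for 48 hr; DNA content per nucleus was then quantified by Hoechst staining and fluorescence plate imaging.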
BCR signal inh: chronic active BCR signaling inhibition. ABC-DLBCL IkBa-CBG/CBR reporter, luminescence ratio, 4 h. Potency, µM (top dose mostly 46.1 µM), inactives show at the highest dose activity change, negative = inhibition, hits mostly inhibitors. 0.05% of 340,000 active. AID 493014; active = well fitted inhibition curve with a large enough effect in the signal ratio, with a control signal flat, not every such curve was filed as active; inconclusive = small, poorly fitted or top-dose-only effect, or effect the other way, or a change in a side signal; the % refers to the signal ratio;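 also: potency is read from the fitted curve at half-maximal effect; plate controls were basal doxycycline-induced cells for no effect and cells given 10 µM MG132 for full effect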
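Doxycycline induced both beetle luciferases in TMD8 lymphoma cells; IKK-driven degradation limits the IkappaBalpha-fused green signal, while red luminescence normalises for cell number and nonspecific effects. Compounds tested up to 46 uM, 4 hrs.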
* marks the source's active call; other numbers are inactive results; ? = inconclusive; nt = no result given; ! = a repeat was not active; [ ] = another dose, or the depositor's remark. Unless noted, calls follow the shape of the dose curve; as a rule, active = well fitted curve in the direction sought with a large enough effect; inconclusive = small, poorly fitted or top-dose-only effect, or another doubt; inactive = no such curve, though single readings can be large; an effect the other way counts as inactive or inconclusive.

SMILES	DT40 TDP1 CPT	DT40 TDP1 no CPT	IL1B secr inh	MCF10A rereplic	SW480 rereplic	BCR signal inh
CCOC(=O)N1CCN(C(=O)CSc2cc(C)nc3c(-c4ccccc4OC)c(C)nn23)CC1	23µM*	16µM*	-10	-1%	3%	-17%
O=C(/C=C/Nc1cccc(C(F)(F)F)c1)c1ccco1	16%	-14%	14	2%	4%	1%
CCOc1ccc(N(C(=O)c2snc(C(N)=O)c2N)C(C(=O)NC2CCCC2)c2ccncc2)cc1 (stereo not drawn)	4%	-16%	20	12%	-1%	-14%
CCOc1cc(C(c2c(C)[nH]n(-c3ccccc3)c2=O)c2c(C)[nH]n(-c3ccccc3)c2=O)ccc1O	?	5.2µM*	nt	nt	nt	nt
Cc1nc2cccnc2n1-c1cccc(C(=O)N2CCN(c3cccc(Cl)c3)CC2)c1	4.1µM*	4.6µM*	nt	nt	nt	nt
Cc1cccnc1C(NC(=O)C1CCN(CCCOc2ccc(F)cc2)CC1)c1ccccc1 (stereo not drawn)	?	21µM*	?	nt	nt	nt
Cc1ccc(-n2nnnc2Sc2nc([N+](=O)[O-])nn2C)cc1	?	?	-57*	?	16µM*	?
Nc1nc(Cl)nc(N(c2ccccc2)c2ccccc2)n1	-20%	-3%	1	13%	-5%	?
CCOC(=O)c1cccc(C(=O)OCC)n1	-15%	-4%	15	13%	0%	-7%
COc1ccc(NC(=O)CC2C(=O)N(C)C(=S)N2CCc2ccc(F)cc2)cc1 (stereo not drawn)	?	?	-64*	8%	-2%	-15%
CC(C)(C)c1ccc(-c2noc(CNC(=O)c3ccco3)n2)cc1	-29%	?	-15	-5%	0%	?
CCCCCCCCCC(=O)OCC(CO)OC(=O)CCCCCCCCC (stereo not drawn)	0%[4.12 µM]	5%[4.12 µM]	nt	nt	nt	nt
Cc1cccc(NC(=O)c2ccc3snnc3c2)c1C	-7%	-9%	nt	nt	nt	nt
COc1ccc(C2=NS(=O)(=O)N(C)C(C(=O)Nc3ccc(OC)c(OC)c3)=C2)cc1	?	16µM*	9	4%	2%	-1%
N#CC1=C(N)C(C#N)(C#N)C(c2cccnc2)C2CCCC=C12 (stereo not drawn)	nt	nt	nt	nt	nt	-1%
Cc1nc(SCC(=O)c2cc3ccccc3oc2=O)c(C#N)c(-c2ccccc2)c1C(=O)Nc1ccccc1	?	18µM*	0	?	7.3µM*	14%
CCCCCn1c(=O)[nH]c2cc(C(=O)N3CCN(Cc4ccc5c(c4)OCO5)CC3)ccc2c1=O	4.6µM*	10µM*	-13	22%	16%	6%
COc1ccc(-c2nnc(SCC(=O)NC(=O)Cc3ccccc3)n2C)cc1	1%	0%	26	-3%	?	0%
Nc1ncnc2c(C3OC(CO)C(O)C3O)c[nH]c12 (stereo not drawn)	0.16µM*	0.15µM*	-104*	?	0.21µM*	nt
CCOC(=O)N/N=C/c1cn(Cc2ccc(Cl)cc2)c2ccccc12	?	-25%	-6	5%	3%	?
O=C(NC1CC1)C1CCN(c2ncccn2)CC1	0%	5%	-1	18%	-5%	-1%
O=S1(=O)CC(N2CCN(CCO)CC2)CN1Cc1cn(Cc2ccc(F)cc2)nn1 (stereo not drawn)	9%	10%	17	nt	nt	nt
COc1ccc(Br)cc1CN1CCCC(C(=O)N2CCCCC2)C1 (stereo not drawn)	-22%	-22%	-3	15%	2%	-5%
CSc1oc(-c2ccccc2)nc1S(=O)(=O)c1ccc(F)cc1	-22%	-19%	18	-8%	-11%	?
COC(=O)C1=C(C)NC(C)=C(C(=O)OC)C1c1ccc(OC(=O)c2oc3ccccc3c2C)c(OC)c1	?	?	0	11%	0.52µM*	-11%
